# Measurements: publication PMC7862700, “An all-to-all approach to the identification of sequence-specific readers for epigenetic DNA modifications on cytosine”
# What was measured:
# Experiment in all cases: DAPPL (digital affinity profiling via proximity ligation, sequencing); 10 mM Tris-HCl pH 7.5, 50 mM NaCl, 1 mM DTT, 4% glycerol, room temperature, 30 min; GST-TFs on glutathione beads, 16-mer random dsDNA library, 0.1% formaldehyde crosslink after washing; high values mean tight binding
# EHF = target: T1, EHF (Homo sapiens, UniProt Q9NZC4 1-300); settings: protein: recombinant; tags: N-terminal GST; dsDNA, one strand shown
# T1 sequence: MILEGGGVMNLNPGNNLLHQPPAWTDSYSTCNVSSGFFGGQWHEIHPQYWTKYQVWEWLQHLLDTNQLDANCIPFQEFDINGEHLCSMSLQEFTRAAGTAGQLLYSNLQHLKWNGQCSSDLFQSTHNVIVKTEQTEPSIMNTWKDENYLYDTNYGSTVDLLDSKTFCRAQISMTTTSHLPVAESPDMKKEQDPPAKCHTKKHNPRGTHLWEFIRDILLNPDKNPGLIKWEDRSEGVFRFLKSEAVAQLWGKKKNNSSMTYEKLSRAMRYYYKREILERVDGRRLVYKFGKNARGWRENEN
# In short: (§1)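 GST fusions of human transcription factors were expressed in yeast and captured with glutathione beads. Once given DNA barcodes and pooled alongside a tag-only sample, they were incubated for 30 min at room temperature with 200 nmole of a random double-stranded 16-mer DNA library in Tris/NaCl/DTT/glycerol buffer, then washed, crosslinked (0.1% formaldehyde), proximity-ligated, PCR-amplified and sequenced on an Illumina NextSeq500. The binding signal of each hexamer is its read frequency for a factor divided by its frequency for the tag-only sample.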
# HSF1 = HSF1 (Homo sapiens, UniProt Q00613 1-529); settings: protein: recombinant; tags: N-terminal GST; chain copies: 3; dsDNA, one strand shown
# In short: as §1
# SPIC = target: T2, SPIC (Homo sapiens, UniProt Q8N5J4 1-248); settings: protein: recombinant; tags: N-terminal GST; dsDNA, one strand shown
# T2 sequence: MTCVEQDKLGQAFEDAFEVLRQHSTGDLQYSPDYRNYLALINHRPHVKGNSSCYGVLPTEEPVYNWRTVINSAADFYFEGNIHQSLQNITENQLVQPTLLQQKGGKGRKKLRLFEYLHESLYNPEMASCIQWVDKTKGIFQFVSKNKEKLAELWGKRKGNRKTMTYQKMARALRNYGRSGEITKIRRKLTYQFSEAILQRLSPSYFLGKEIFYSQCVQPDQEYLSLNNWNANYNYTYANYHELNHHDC
# In short: as §1
# ELK1 = target: T3, ELK1 (Homo sapiens, UniProt P19419 1-428); settings: protein: recombinant; tags: N-terminal GST; dsDNA, one strand shown
# T3 sequence: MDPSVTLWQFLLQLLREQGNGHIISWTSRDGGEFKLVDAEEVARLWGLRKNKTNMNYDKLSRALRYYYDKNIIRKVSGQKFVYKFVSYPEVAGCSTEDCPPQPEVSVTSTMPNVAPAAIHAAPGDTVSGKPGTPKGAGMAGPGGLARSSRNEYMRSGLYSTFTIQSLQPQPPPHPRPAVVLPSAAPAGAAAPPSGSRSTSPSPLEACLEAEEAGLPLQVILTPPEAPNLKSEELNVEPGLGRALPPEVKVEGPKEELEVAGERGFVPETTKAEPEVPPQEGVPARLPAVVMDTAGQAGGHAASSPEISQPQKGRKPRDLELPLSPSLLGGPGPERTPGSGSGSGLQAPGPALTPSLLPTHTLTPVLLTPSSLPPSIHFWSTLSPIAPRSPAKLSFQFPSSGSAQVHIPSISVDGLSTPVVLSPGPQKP
# In short: as §1
# GABPA = target: T4, GABPA (Homo sapiens, UniProt Q06546 1-454); settings: protein: recombinant; tags: N-terminal GST; dsDNA, one strand shown
# T4 sequence: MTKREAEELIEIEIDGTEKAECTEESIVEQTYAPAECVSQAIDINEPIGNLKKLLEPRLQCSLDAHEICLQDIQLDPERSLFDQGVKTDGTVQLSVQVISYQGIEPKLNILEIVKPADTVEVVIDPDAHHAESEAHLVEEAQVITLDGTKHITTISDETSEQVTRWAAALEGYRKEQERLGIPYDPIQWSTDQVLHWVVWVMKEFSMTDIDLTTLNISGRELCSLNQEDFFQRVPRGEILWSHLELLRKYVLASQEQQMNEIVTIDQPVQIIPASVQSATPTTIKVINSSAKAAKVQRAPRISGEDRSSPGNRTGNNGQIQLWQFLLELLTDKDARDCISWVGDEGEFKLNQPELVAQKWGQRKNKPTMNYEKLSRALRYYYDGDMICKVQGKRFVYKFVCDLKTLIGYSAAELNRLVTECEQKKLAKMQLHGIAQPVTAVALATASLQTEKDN
# In short: as §1
# ELK3 = target: T5, ELK3 (Homo sapiens, UniProt P41970 1-407); settings: protein: recombinant; tags: N-terminal GST; dsDNA, one strand shown
# T5 sequence: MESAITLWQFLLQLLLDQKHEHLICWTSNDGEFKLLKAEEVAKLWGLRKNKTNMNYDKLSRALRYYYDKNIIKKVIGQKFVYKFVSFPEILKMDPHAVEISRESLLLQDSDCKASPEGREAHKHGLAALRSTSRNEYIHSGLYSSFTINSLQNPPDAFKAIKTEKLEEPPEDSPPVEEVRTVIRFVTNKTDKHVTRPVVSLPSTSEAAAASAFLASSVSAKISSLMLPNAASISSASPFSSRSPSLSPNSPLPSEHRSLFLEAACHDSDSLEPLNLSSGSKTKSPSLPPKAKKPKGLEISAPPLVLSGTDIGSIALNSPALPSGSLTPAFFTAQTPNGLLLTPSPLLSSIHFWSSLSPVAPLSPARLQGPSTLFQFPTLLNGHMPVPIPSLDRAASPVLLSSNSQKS
# In short: as §1
# FEV = target: T6, FEV (Homo sapiens, UniProt Q99581 1-238); settings: protein: recombinant; tags: N-terminal GST; dsDNA, one strand shown
# T6 sequence: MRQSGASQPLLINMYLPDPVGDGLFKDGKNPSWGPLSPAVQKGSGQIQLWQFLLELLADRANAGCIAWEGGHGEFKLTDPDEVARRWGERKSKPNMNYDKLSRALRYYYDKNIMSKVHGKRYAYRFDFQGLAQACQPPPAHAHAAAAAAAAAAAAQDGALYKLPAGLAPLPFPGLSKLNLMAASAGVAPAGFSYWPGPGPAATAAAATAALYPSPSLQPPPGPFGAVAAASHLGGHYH
# In short: as §1
# ELK4 = target: T7, ELK4 (Homo sapiens, UniProt P28324-2 1-405); settings: protein: recombinant; tags: N-terminal GST; dsDNA, one strand shown
# T7 sequence: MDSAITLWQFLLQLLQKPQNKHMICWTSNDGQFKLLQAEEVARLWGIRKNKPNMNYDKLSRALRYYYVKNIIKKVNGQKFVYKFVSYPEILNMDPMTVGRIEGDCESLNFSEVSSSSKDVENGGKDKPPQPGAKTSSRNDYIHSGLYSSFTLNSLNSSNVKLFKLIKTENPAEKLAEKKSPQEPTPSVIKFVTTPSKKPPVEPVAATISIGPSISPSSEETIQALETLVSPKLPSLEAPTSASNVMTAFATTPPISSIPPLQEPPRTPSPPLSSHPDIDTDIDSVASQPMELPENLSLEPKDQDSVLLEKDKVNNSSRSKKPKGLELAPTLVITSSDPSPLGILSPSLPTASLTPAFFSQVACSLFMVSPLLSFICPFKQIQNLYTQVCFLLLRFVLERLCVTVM
# In short: as §1
# ETV2 = target: T8, ETV2 (Homo sapiens, UniProt O00321 1-342); settings: protein: recombinant; tags: N-terminal GST; dsDNA, one strand shown
# T8 sequence: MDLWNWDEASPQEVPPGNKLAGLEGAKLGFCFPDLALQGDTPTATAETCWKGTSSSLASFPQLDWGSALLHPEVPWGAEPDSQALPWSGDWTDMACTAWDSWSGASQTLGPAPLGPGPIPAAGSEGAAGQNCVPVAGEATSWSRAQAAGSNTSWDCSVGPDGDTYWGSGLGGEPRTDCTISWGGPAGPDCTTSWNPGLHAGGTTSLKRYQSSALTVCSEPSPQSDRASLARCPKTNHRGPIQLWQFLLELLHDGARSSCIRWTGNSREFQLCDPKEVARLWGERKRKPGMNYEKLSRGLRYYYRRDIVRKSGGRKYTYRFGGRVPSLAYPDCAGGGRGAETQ
# In short: as §1
# ELF3 = target: T9, ELF3 (Homo sapiens, UniProt P78545 1-371); settings: protein: recombinant; tags: N-terminal GST; dsDNA, one strand shown
# T9 sequence: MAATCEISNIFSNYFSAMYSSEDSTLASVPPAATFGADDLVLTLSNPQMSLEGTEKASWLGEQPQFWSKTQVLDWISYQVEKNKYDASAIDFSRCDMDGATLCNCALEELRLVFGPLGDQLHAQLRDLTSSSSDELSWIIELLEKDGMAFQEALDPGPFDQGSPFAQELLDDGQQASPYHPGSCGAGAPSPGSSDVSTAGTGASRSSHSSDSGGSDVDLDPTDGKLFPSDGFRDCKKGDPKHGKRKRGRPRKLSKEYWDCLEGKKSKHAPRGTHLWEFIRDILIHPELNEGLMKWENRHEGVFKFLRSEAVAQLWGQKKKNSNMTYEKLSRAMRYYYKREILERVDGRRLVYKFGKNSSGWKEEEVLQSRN
# In short: as §1
# CRX = CRX (Homo sapiens, UniProt O43186 1-299); settings: protein: recombinant; tags: N-terminal GST; dsDNA, one strand shown
# In short: as §1
# ETV1 = ETV1 (Homo sapiens, UniProt P50549 1-477); settings: protein: recombinant; tags: N-terminal GST; dsDNA, one strand shown
# In short: as §1
# ETV3L = target: T10, ETV3L (Homo sapiens, UniProt Q6ZN32 1-361); settings: protein: recombinant; tags: N-terminal GST; dsDNA, one strand shown
# T10 sequence: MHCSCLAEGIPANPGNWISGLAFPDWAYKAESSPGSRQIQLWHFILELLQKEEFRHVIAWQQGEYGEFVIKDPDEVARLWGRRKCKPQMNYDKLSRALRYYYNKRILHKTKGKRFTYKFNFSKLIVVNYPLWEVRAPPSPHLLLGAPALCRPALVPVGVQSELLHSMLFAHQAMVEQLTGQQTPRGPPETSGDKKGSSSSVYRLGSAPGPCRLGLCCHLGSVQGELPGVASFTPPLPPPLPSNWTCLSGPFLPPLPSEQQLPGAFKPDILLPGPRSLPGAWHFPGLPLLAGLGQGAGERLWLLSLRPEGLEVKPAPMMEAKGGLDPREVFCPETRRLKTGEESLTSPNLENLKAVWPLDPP
# In short: as §1
# SPDEF = target: T11, SPDEF (Homo sapiens, UniProt O95238 1-335); settings: protein: recombinant; tags: N-terminal GST; dsDNA, one strand shown
# T11 sequence: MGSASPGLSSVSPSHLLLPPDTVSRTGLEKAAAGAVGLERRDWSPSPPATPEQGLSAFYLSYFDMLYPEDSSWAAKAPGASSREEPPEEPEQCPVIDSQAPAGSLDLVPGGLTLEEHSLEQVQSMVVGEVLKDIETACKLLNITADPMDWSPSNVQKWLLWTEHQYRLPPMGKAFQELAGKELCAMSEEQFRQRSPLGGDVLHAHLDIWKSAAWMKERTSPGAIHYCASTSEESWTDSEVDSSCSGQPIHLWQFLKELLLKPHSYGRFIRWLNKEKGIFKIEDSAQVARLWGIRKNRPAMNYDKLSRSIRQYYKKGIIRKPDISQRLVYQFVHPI
# In short: as §1
# ETV7 = target: T12, ETV7 (Homo sapiens, UniProt Q9Y603 1-341); settings: protein: recombinant; tags: N-terminal GST; dsDNA, one strand shown
# T12 sequence: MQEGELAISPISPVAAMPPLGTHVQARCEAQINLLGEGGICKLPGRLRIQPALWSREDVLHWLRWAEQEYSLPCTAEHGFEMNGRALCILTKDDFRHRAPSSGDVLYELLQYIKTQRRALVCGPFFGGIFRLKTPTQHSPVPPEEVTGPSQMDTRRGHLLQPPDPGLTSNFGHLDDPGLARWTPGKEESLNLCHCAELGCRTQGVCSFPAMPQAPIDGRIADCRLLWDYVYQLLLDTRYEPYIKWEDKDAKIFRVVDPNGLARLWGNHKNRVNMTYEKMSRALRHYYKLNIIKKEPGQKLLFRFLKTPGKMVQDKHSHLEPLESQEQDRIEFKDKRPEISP
# In short: as §1
# HSF1, sequence (Q00613 whole entry): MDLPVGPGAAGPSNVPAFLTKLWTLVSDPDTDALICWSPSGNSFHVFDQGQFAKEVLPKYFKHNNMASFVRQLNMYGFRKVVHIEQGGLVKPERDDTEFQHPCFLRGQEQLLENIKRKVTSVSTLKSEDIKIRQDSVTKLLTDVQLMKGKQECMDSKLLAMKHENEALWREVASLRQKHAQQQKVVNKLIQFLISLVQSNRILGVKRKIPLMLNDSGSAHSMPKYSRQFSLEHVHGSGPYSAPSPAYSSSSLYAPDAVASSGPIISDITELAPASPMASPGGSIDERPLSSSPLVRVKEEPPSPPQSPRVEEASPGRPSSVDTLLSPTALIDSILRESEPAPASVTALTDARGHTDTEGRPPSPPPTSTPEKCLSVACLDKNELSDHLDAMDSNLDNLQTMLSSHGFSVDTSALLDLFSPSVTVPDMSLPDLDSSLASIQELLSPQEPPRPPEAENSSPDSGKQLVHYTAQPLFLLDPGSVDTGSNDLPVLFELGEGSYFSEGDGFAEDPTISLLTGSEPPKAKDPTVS
# CRX, sequence (O43186 whole entry): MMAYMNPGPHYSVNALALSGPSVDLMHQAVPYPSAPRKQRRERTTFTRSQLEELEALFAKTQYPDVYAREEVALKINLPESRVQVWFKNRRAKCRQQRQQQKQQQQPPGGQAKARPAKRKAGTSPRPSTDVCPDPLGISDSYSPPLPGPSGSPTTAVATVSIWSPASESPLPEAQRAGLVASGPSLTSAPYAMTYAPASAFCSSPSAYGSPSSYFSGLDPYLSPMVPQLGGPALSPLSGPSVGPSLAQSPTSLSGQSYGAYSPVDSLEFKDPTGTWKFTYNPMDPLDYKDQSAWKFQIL
# ETV1, sequence (P50549 whole entry): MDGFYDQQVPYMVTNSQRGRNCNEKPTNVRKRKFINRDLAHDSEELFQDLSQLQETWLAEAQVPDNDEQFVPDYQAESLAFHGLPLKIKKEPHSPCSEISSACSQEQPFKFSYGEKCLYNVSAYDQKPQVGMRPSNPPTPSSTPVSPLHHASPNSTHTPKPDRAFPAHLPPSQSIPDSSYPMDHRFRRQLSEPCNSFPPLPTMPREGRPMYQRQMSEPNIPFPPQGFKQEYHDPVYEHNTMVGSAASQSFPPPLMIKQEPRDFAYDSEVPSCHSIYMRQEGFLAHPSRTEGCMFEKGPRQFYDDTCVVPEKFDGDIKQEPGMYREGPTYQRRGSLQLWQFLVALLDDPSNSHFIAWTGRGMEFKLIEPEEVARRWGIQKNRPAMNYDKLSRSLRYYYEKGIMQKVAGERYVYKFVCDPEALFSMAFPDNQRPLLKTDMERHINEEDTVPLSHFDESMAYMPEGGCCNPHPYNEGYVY
sequence,measurement,setting,value
CTAGGA,binding signal,EHF,"1.01 fold enrichment (6-mer frequency, TF over GST control)"
same,binding signal,HSF1,"1.08 fold enrichment (6-mer frequency, TF over GST control)"
same,binding signal,SPIC,"1.01 fold enrichment (6-mer frequency, TF over GST control)"
TAGACA,binding signal,ELK1,"1.07 fold enrichment (6-mer frequency, TF over GST control)"
same,binding signal,GABPA,"1.01 fold enrichment (6-mer frequency, TF over GST control)"
same,binding signal,ELK3,"1.02 fold enrichment (6-mer frequency, TF over GST control)"
same,binding signal,FEV,"1.02 fold enrichment (6-mer frequency, TF over GST control)"
same,binding signal,HSF1,"1.11 fold enrichment (6-mer frequency, TF over GST control)"
same,binding signal,ELK4,"1.11 fold enrichment (6-mer frequency, TF over GST control)"
same,binding signal,ETV2,"1.01 fold enrichment (6-mer frequency, TF over GST control)"
same,binding signal,ELF3,"1.01 fold enrichment (6-mer frequency, TF over GST control)"
same,binding signal,CRX,"1.03 fold enrichment (6-mer frequency, TF over GST control)"
same,binding signal,ETV1,"1.01 fold enrichment (6-mer frequency, TF over GST control)"
same,binding signal,ETV3L,"1.01 fold enrichment (6-mer frequency, TF over GST control)"
same,binding signal,SPDEF,"1.03 fold enrichment (6-mer frequency, TF over GST control)"
same,binding signal,ETV7,"1.07 fold enrichment (6-mer frequency, TF over GST control)"
TCGAAG,binding signal,HSF1,"1.57 fold enrichment (6-mer frequency, TF over GST control)"
same,binding signal,SPIC,"1.02 fold enrichment (6-mer frequency, TF over GST control)"
same,binding signal,CRX,"1.09 fold enrichment (6-mer frequency, TF over GST control)"
CCCAGA,binding signal,HSF1,"1.31 fold enrichment (6-mer frequency, TF over GST control)"
same,binding signal,ELK4,"1.01 fold enrichment (6-mer frequency, TF over GST control)"
